In PubChem BioAssay (NCATS):
Inconclusive results are not listed. The source made the active and inactive calls. The call rests on the fitted dose curve; in most records, active means well fitted curve in the direction sought with a large enough effect; inconclusive means small, poorly fitted or top-dose-only effect, or another doubt; inactive means no such curve, though single readings can be large; an effect the other way counts as inactive or inconclusive. Non-standard residues stand in square brackets, D forms with d. Residues, ends and D or L forms follow the SMILES beside them. *: point of attachment. Nva = CCC[C@H](N)C(=O)O; Cbz = O=C(OCc1ccccc1)*

What was measured:
[1] = Quantitative High-Throughput drug screen in 47 multiple myeloma cell lines against the NCATS MIPE library collection: RPMI8226_ATCC cell viability assay (AID 1919871); further: nearly all actives have a fitted effect of over 30% in size; further: potency means the concentration at half of the fitted maximal effect
Outline: (§1)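 500 cells/well per myeloma line exposed to pinned MIPE 4.0 compounds for 48 h at 37 °C, 5% CO2. Viability read as ATP by CellTiter-Glo luminescence, normalised to DMSO-only (100%) and media-only (0%) wells.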

[2] = Quantitative High-Throughput drug screen in 47 multiple myeloma cell lines against the NCATS MIPE library collection: OPM2_DSMZ cell viability assay (AID 1919872); further: nearly all actives have a fitted effect of over 30% in size; further: potency means the concentration at half of the fitted maximal effect
Outline: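 CellTiter-Glo ATP luminescence gave viability after 48 h compound treatment at 37C of 500 multiple myeloma cells per well. Normalisation used DMSO-only wells as 100% and media-only wells as 0% viability; primary qHTS of approved and investigational drugs.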

[3] = Quantitative High-Throughput drug screen in 47 multiple myeloma cell lines against the NCATS MIPE library collection: KMS11_JCRBsus cell viability assay (AID 1919873); further: nearly all actives have a fitted effect of over 50% in size; further: potency means the concentration at half of the fitted maximal effect
Outline: as §1

[4] = Quantitative High-Throughput drug screen in 47 multiple myeloma cell lines against the NCATS MIPE library collection: KMS28BM_JCRB cell viability assay (AID 1919874); further: nearly all actives have a fitted effect of over 35% in size; further: potency means the concentration at half of the fitted maximal effect
Outline: as §1

[5] = target: Cytochrome P450 2D6 (Homo sapiens) (UniProt P10635); test: qHTS for inhibitors of CYP2D6 against the NCATS DSHEA and TCM libraries (AID 1919972)
Cytochrome P450 2D6 (Homo sapiens), sequence (P10635 whole entry, looked up): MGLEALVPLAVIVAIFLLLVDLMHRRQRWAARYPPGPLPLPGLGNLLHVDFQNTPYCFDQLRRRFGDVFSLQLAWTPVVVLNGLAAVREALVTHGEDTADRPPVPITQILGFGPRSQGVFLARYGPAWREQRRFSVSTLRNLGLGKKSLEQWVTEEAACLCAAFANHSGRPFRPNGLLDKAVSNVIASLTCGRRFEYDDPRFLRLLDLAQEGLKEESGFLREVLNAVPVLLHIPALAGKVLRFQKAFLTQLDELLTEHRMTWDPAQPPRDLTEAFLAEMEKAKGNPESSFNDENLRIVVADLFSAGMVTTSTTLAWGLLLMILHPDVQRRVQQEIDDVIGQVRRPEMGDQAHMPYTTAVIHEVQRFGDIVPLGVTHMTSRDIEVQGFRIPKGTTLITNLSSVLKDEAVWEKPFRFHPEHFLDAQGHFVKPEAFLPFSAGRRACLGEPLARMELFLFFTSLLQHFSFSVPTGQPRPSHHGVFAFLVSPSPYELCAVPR
Outline: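 Luminescent P450-Glo read-out of CYP2D6 turnover of a luciferin substrate after NADPH-driven reaction of 30-45 min at room temperature. Compounds were first preincubated 15 min with enzyme at titrated concentrations; quinidine was the intraplate control.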

[6] = target: Cytochrome P450 2C9 (Homo sapiens) (UniProt P11712); test: qHTS for inhibitors of CYP2C9 against the NCATS DSHEA and TCM libraries (AID 1919973);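 further: luminogenic pro-luciferin CYP2C9 substrate turned into luciferin with NADPH regeneration; series mostly up to about 34 µM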
Cytochrome P450 2C9 (Homo sapiens), sequence (P11712 whole entry, looked up, canonical isoform): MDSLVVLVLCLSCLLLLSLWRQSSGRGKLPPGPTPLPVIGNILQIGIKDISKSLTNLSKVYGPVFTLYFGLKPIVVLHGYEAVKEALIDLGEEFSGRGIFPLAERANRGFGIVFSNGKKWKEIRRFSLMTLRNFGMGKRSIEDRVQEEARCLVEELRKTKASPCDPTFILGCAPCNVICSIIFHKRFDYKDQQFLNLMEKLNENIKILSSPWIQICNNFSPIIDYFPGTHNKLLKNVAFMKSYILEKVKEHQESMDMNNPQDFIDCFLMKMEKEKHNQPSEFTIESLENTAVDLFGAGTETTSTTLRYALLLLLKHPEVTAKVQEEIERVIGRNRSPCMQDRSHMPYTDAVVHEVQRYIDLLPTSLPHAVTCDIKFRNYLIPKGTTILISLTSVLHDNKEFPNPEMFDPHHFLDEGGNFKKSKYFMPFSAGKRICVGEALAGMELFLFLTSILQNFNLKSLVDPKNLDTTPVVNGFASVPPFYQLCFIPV
Outline: (§2)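 Read-out is luminescence after P450-Glo detection (30 min, RT). Before that: 15 min compound–enzyme preincubation, then 30-45 min reaction with 1x NADPH regeneration solution, substrate concentration isoform-specific.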

[7] = target: Cytochrome P450 2C19 (Homo sapiens) (UniProt P33261); test: qHTS for inhibitors of CYP2C19 against the NCATS DSHEA and TCM libraries (AID 1919974);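 further: luminescence from luciferin released by CYP2C19 oxidation of a pro-luciferin substrate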
Cytochrome P450 2C19 (Homo sapiens), sequence (P33261 whole entry, looked up): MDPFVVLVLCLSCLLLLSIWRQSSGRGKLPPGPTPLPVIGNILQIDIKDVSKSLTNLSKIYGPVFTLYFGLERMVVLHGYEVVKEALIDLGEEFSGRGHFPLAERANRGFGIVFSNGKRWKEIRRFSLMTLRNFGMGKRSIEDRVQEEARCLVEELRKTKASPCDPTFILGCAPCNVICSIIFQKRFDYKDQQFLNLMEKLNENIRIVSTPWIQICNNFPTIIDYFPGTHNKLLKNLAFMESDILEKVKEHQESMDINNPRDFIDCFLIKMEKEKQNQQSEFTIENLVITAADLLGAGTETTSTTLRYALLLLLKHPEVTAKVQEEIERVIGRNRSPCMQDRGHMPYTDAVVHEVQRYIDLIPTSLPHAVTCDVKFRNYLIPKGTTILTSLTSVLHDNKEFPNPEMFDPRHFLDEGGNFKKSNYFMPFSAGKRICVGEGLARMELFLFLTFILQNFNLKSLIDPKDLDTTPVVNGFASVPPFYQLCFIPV
Outline: as §2

Structure (SMILES)	Potency [1]	Potency [2]	Potency [3]	Potency [4]	outcome [5]	Potency [6]	outcome [7]
C[N+](C)([O-])CCNc1ccc(NCC[N+](C)(C)[O-])c2c1C(=O)c1c(O)ccc(O)c1C2=O	inactive	inactive	inactive	inactive			
Cc1cc(O)c2c(c1)C(=O)c1cccc(O)c1C2=O	inactive	inactive	inactive	inactive			
CC(C=CC1=C(C)CCCC1(C)C)=CC=CC(C)=CC(=O)Nc1ccc(O)cc1	24100 nM (active)	17100 nM (active)	19100 nM (active)	17100 nM (active)			
COc1cc(C)c(C=CC(C)=CC=CC(C)=CC(=O)O)c(C)c1C	1480 nM (active)	inactive	inactive	inactive			
Cc1cn([C@@H]2O[C@H](CO)[C@@H](O)[C@H]2F)c(=O)[nH]c1=O	inactive	inactive	inactive	inactive			
CC[C@@]1([C@@H]2O[C@@H]([C@H]3O[C@@](O)(CO)[C@H](C)C[C@H]3C)C[C@H]2C)CC[C@H]([C@]2(C)CC[C@]3(C[C@H](O)[C@@H](C)[C@@H]([C@@H](C)[C@@H](OC)[C@H](C)C(=O)O)O3)O2)O1	229 nM (active)	144 nM (active)	288 nM (active)	575 nM (active)			
CC1(C)O[C@@H]2C[C@H]3[C@@H]4CCC5=CC(=O)C=C[C@]5(C)[C@@H]4[C@@H](O)C[C@]3(C)[C@]2(C(=O)CO)O1	33.2 nM (active)	inactive	33.2 nM (active)	inactive			
Cn1cnc(=N)c2[nH]cnc21	264 nM (active)	235 nM (active)	93.5 nM (active)	46.9 nM (active)			
CCCCC(=O)O[C@]1(C(=O)CO)[C@@H](C)C[C@H]2[C@@H]3CCC4=CC(=O)C=C[C@]4(C)[C@@]3(F)[C@@H](O)C[C@@]21C	11.8 nM (active)	inactive		inactive			
O=[N+]([O-])c1cn2c(n1)OC[C@@H](OCc1ccc(OC(F)(F)F)cc1)C2	inactive	inactive	inactive	inactive			
N#CC(=C(N)Sc1ccc(N)cc1)c1ccccc1C(F)(F)F	13200 nM (active)	inactive		inactive			
COC1=C2C[C@@H](C)C[C@H](OC)[C@@H](O)[C@@H](C)C=C(C)[C@H](OC(N)=O)[C@@H](OC)C=CC=C(C)C(=O)NC(=CC1=O)C2=O	105 nM (active)	332 nM (active)	83.3 nM (active)	93.5 nM (active)			
C[C@]12CC[C@@H]3c4ccc(O)cc4CC[C@H]3[C@H]1CC[C@H]2O	18700 nM (active)	18700 nM (active)	14800 nM (active)	23500 nM (active)			
O=C(CCCCCCC(=O)Nc1cccnc1)NO	16600 nM (active)	8330 nM (active)	5900 nM (active)	4180 nM (active)			
Cc1ccc([N+](=O)[O-])cc1S(=O)(=O)N(C)N=Cc1cnc2ccc(Br)cn12	46.9 nM (active)	59 nM (active)	6.6 nM (active)	23.5 nM (active)			
C=C(C)[C@@H]1CC[C@]2(C(=O)O)CC[C@]3(C)[C@H](CC[C@@H]4[C@@]5(C)CC[C@H](O)C(C)(C)[C@@H]5CC[C@]43C)[C@@H]12	5260 nM (active)	inactive	inactive	inactive	inactive	inactive	inactive
Cc1ccccc1C(=O)Nc1ccc(C(=O)N2CCCC(O)c3cc(Cl)ccc32)c(C)c1 (stereo not drawn)	inactive	inactive	inactive	inactive			
N#CC(=C(O)c1ccc(Cl)cc1Cl)c1nc2cc(Cl)ccc2c(=O)[nH]1	inactive	inactive	inactive	inactive			
CC(C)N1[N]C(=C2C=c3cc(O)ccc3=N2)c2c(N)ncnc21	41.8 nM (active)	235 nM (active)	105 nM (active)	1320 nM (active)			
COc1cccc2c1C(=O)c1c(O)c3c(c(O)c1C2=O)C[C@@](O)(C(=O)CO)C[C@H]3O[C@H]1C[C@H](N)[C@H](O)[C@H](C)O1	235 nM (active)	1180 nM (active)	743 nM (active)	296 nM (active)			
C#CCC(Cc1cnc2nc(N)nc(N)c2n1)c1ccc(C(=O)N[C@@H](CCC(=O)O)C(=O)O)cc1 (stereo partly drawn)	inactive	33.2 nM (active)	93.5 nM (active)	33.2 nM (active)			
N#CNC(=NCCCCCCOc1ccc(Cl)cc1)Nc1ccncc1	41.8 nM (active)	14.8 nM (active)	2.6 nM (active)	105 nM (active)			
CCC[C@@H](C=O)NC(=O)[C@H](CC(C)C)NC(=O)[C@H](CC(C)C)NC(=O)OCc1ccccc1 (Cbz-Leu-Leu-[Nva]-aldehyde)	1320 nM (active)	1660 nM (active)	148 nM (active)	187 nM (active)			
